This note sets out measurements from PubChem BioAssay (NCI).

What all share (assay): NCI-60 one-dose screen, 48 h (100 = growth as untreated, 0 = no growth, -100 = all killed)
Holding throughout (details): 10 µM unless noted

The subject of experiment [1] is SK-MEL-2 melanoma.
The subject of experiment [2] is EKVX NSCLC.
The test system of experiment [3] is SN12C renal.
Experiment [4] relates to UO-31 renal.
The subject of experiment [5] is TK-10 renal.
Experiment [6] deals with ACHN renal.
For experiment [7], the system named is CAKI-1 renal.
The subject of experiment [8] is A498 renal.
Experiment [9] relates to CCRF-CEM leukemia.
For experiment [10], the system named is MOLT-4 leukemia.
Experiment [11] concerns SR leukemia.
Experiment [12] has as its system RPMI-8226 leukemia.
Experiment [13] relates to OVCAR-8 ovarian.
The subject of experiment [14] is OVCAR-5 ovarian.
For experiment [15], the system named is OVCAR-4 ovarian.
The subject of experiment [16] is SK-OV-3 ovarian.
Experiment [17] deals with IGROV1 ovarian.
For experiment [18], the system named is OVCAR-3 ovarian.
Experiment [19] concerns HS 578T breast.
Experiment [20] concerns NCI/ADR-RES ovarian.

The panel holds about 83,000 compounds, 20% with a hit somewhere; the sample as a whole holds those more often.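 Cells were grown in 96-well plates and exposed to the test compound at a single concentration for 48 hours; results are reported as percent growth, with values below 10 considered active.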 A number with no mark means an inactive call. Active and inactive are the calls of the source.

On to `O=C1/C(=C\c2ccc3nccnc3c2)SC(=S)N1CCc1ccc(O)cc1`, for which the growth in [1] was 97.1%; in [2] it was 100%; in experiment [3], 86.9%; in experiment [4] it was 49.7%; in experiment [5], 67.8%; in experiment [6], 94%. Moreover, the growth is 78.9% in experiment [7]; 83.1% in experiment [8]; 79% in experiment [9]; 106% in experiment [10]; 68.9% in experiment [11]; 68.2% in experiment [12]. Besides, the growth in [13] was 98.4%; in experiment [14] it was 102%; in [15], 88.1%; in experiment [16] it was 113%; in [17], 94.1%; in experiment [18] it was 101%. For the same compound, the growth in experiment [19] is 94.3%; in [20] it was 101%.
Turning to `CCC1=C[C@@H]2C[C@]3(C(=O)OC)c4[nH]c5ccccc5c4CC[N@+](CC(=O)Nc4cc5c(cc4OC)N(C)[C@H]4[C@@](O)(C(=O)OC)[C@H](OC(C)=O)[C@]6(CC)C=CCN7CC[C@]54[C@@H]76)(C2)[C@H]13`, the growth in [1] was 105%; in [2], 105%; in experiment [3], 105%; in [4] it was 84.4%; in experiment [5], 98.6%; in experiment [6] it was 106%. For the same compound, the growth in experiment [7] was 93.2%; in experiment [8] it was 121%; in experiment [9], 80.6%; in [10], 108%; in experiment [11] it was 99.4%; in [12], 105%. For the same compound, the growth in [13] was 102%; in [14], 109%; in [15], 104%; in [16] it was 105%; in experiment [17], 104%; in experiment [18], 109%. Also, the growth is 99.4% in [19] and 106% in experiment [20].
Regarding `Cn1cc(-c2csc(-c3cn(C(=O)OC(C)(C)C)c4ccc(Br)cc34)n2)c2ccnc(Cl)c21`, the growth was 96.3% in experiment [1]; 87.7% in [2]; 93.6% in experiment [3]; 96% in experiment [4]; 92.9% in experiment [5]; 82.8% in [6]. Further, the growth is 96.4% in [7]; 89.6% in [8]; 93.1% in experiment [9]; 90.9% in [10]; 39.2% in experiment [11]; 79.4% in experiment [12]. Also, the growth in experiment [13] was 59.8%; in experiment [14] it was 105%; in experiment [15] it was 65.3%; in experiment [16], 82.8%; in experiment [17], 89.1%; in [18], 97.3%. In addition, the growth in [19] was 2.06% (active); in experiment [20], 71.8%.
For `COc1cc2nc3cc([N+](=O)[O-])ccc3c(NCCNCC(C)O)c2cc1OC` (stereo not given), the growth in experiment [1] was -29.6% (active); in experiment [2], 9.5% (active); in experiment [3], -16.2% (active); in experiment [4], 28.6%; in [5], 14.3%; in experiment [6], 2.74% (active). For the same compound, the growth in experiment [7] was 18.6%; in experiment [8] it was -34% (active); in experiment [9], -6.35% (active); in [10], -0.334% (active); in experiment [11], -17.9% (active); in experiment [12], -13% (active). Further, the growth was -8.18% (active) in experiment [13]; 5.11% (active) in experiment [14]; -32.4% (active) in [15]; 20.8% in [16]; -16.5% (active) in experiment [17]; -35.9% (active) in experiment [18]. The growth in [19] is -1.12% (active); in experiment [20] it was 75.1%.
In the case of `COCCNC(=O)Nc1ccc2nc(-c3cccs3)c(-c3cccs3)nc2c1`, the growth in [1] is 101%; in experiment [2], 87.9%; in experiment [3], 94.7%; in experiment [4], 74.4%; in [5], 104%; in experiment [6], 89.3%. Moreover, the growth is 89.8% in experiment [7]; 33.7% in experiment [8]; 96.8% in experiment [9]; 85.9% in experiment [10]; 67% in experiment [11]; 92.1% in [12]. Further, the growth in [13] is 93.4%; in [14], 87.9%; in [15] it was 98.2%; in experiment [16], 98.8%; in [17], 89%; in experiment [18], 106%. Also, the growth in [19] was 93.6%; in [20], 90.1%.
As to `O=C1c2c(c3c4ccccc4[nH]c3c3ccc4ccccc4c23)C(=O)N1CCN1CCNCC1`, the growth is 104% in experiment [1]; 84.7% in experiment [2]; 65.2% in experiment [3]; 56.7% in experiment [4]; 108% in experiment [5]; -49.4% (active) in experiment [6]. The growth in [7] is 63.3%; in experiment [8], 61.2%; in experiment [9] it was 0.375% (active); in experiment [10] it was -20.3% (active); in experiment [11], -13.3% (active); in [12], -35% (active). Moreover, the growth was 34.5% in experiment [13]; 99.5% in experiment [14]; 12.9% in [15]; 107% in experiment [16]; 58.1% in experiment [17]; -47.5% (active) in [18]. In addition, the growth in [19] was 94.7%; in experiment [20], 25.9%.
In the case of `C1CCC([PH+](C2CCCCC2)C2CCCCC2[PH+](C2CCCCC2)C2CCCCC2)CC1.[Au].[CH-]1CCCCC1C1CCCC[N-]1` (stereo not given), the growth in experiment [1] was -56.6% (active); in experiment [2] it was -77.6% (active); in [3], -47.3% (active); in experiment [4] it was -96.3% (active); in [5] it was -58.7% (active); in experiment [6], -99.4% (active). Moreover, the growth is -88% (active) in experiment [7]; -71.1% (active) in experiment [8]; 2.23% (active) in [9]; -6.51% (active) in experiment [10]; -3.06% (active) in experiment [11]; -15.6% (active) in experiment [12]. In addition, the growth in experiment [13] was -6.1% (active); in experiment [14], -69.3% (active); in experiment [15], -5.17% (active); in experiment [16], -65.8% (active); in experiment [17], -38.6% (active); in experiment [18], -92.2% (active). Further, the values for the growth in [19] and in [20] were -5.47% (active) and 9.87% (active), respectively.
As to `CCN(CC)CCn1c2ccc(OC)cc2c2sc3cc(OC)ccc3c(=O)c21`, the growth in experiment [1] was 63.5%; in experiment [2], 41.3%; in [3], 24.6%; in experiment [4], 8.29% (active); in [5], 49.2%; in experiment [6] it was -38.8% (active). Also, the growth in [7] was 48.3%; in experiment [8] it was 15.6%; in [9], 15%; in experiment [10], 3.81% (active); in experiment [11], 1.43% (active); in experiment [12] it was 11.8%. Also, the growth was 30% in experiment [13]; 37.1% in experiment [14]; 37.7% in experiment [15]; 56.5% in experiment [16]; 14.5% in [17]; 31.5% in [18]. The results for the growth in experiment [19] and in [20] were 46.1% and 23%, respectively.
